Shown are actives, neighbours in structure and some others; about 3.9% of the full set was active somewhere.
HT1080 IDH1KD tx = kills HT-1080 cells with IDH1 knockdown | Potency, µM (doses to about 46.1 µM), for inactives: at the highest dose activity, negative = toxicity, most hits filed as cytotoxic | AID 686971 | HT-1080 IDH1 knockdown viability, ATP luminescence, 48 h | 360,000 tested, 2% active;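 note: 0% = DMSO wells and -100% = cell-free medium wells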
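Knockdown cells (IDH1KD HT-1080) received compounds 2 h after plating at 750 cells/well and were kept 48 h at 37 °C in 5% FBS RPMI. A CellTiter-Glo luminescence read gave % activity for curve fitting.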
ATXN viability = viability counter-screen for ATXN expression inhibitors; S2 cells (HEK-293 line with an ATXN2-luciferase reporter) viability, CellTiter-Fluor protease fluorescence, 24 h; Potency, µM (highest dose often 56.7 µM), actives largely listed as cytotoxic; 400,000 tested, 0.49% active; AID 651635; note: nearly all actives have a fitted effect of over 40% in size
TGFb SMAD3 inh = inhibitors of TGF-b signaling; 410,000 tested, 1.2% active; HepG2 CAGA-GFP TGF-b/SMAD3 reporter, GFP fluorescence, 18 h; TGF-beta stimulated, 500 pg/mL final; Potency, µM (top dose mostly 46.1 µM), for the others: at the highest dose activity, negative = inhibition, actives largely listed as inhibitors; note: % is set by controls: 0 for no effect and ±100 for the full control effect; nearly all actives have a fitted effect of over 65% in size
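Inhibition was scored as loss of TGF-beta-induced (500 pg/mL final, 18 hours, 37 degrees C) GFP in HEPG2 cells carrying a CAGA-GFP reporter, in DMEM with 1% FBS. Well GFP was summed per cell; Activity was normalised to unstimulated and stimulated DMSO wells, then concentration-response fitting.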
HepG2 viability = counter-screen for TGF-b inhibitors: cytotoxicity in HepG2 cells; HepG2 CAGA-GFP viability, ATP luminescence, 18 h; 410,000 tested, 0.76% active; Potency, µM (highest dose often 46.1 µM), without a hit: at the top dose activity change, negative = cytotoxicity, most hits filed as cytotoxic
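HepG2 CAGA-GFP cells (1000/well, DMEM with 1% FBS) received compound, then TGF-beta at 500 pg/mL final, and were incubated 18 hours at 37 degrees C. Viability was read by CellTiter-Glo luminescence. Media-only wells were set as complete cell-killing and DMSO as no toxicity.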
HT1080NT lethal = kills 2HG-producing HT-1080-NT fibrosarcoma cells | HT-1080-NT fibrosarcoma viability, CellTiter-Glo ATP luminescence, 48 h | Potency, µM (highest dose often 46.1 µM), for the others: at the highest dose activity, negative = less viability, most hits filed as cytotoxic | 360,000 tested, 1.6% active | AID 686970;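 note: NT is the 2HG producing partner of a matched IDH1 knockdown line; 0% = DMSO-treated cells and -100% = media-only wells without cells; nearly all actives have a fitted effect of over 55% in size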
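Read-out is CellTiter-Glo luminescence after 10 minutes at room temperature, following 48 hours' compound treatment of HT-1080-NT cells (750 cells/well, RPMI, 5% FBS, 37 degrees C).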
ATXN2 expr inh = ATXN2 expression inhibition; HEK-293 ATXN2-luciferase reporter, luminescence, 24 h; Potency, µM (top dose mostly 57 µM), for inactives: at the top dose activity change, negative = inhibition, usual class: inhibitors; 360,000 tested, 0.72% active; note: % is set by controls: 0 for no effect and ±100 for the full control effect; nearly all actives have a fitted effect of over 55% in size
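qHTS (up to 57 uM final) was run with 24 h compound exposure of reporter cells at 37 °C. Each well was multiplexed: SteadyGlo luminescence measured ATXN2-luciferase expression after a fluorogenic Gly-Phe-AFC viability readout (25 uM final).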
* marks the source's active call; other numbers are inactive results; i = inactive; u = inconclusive; x = no result shown; [ ] = another dose, or the depositor's remark. Calls come from the whole dose curve; as a rule, active = well fitted curve in the direction sought with a large enough effect; inconclusive = small, poorly fitted or top-dose-only effect, or another doubt; inactive = no such curve, though single readings can be large; an effect the other way counts as inactive or inconclusive. Potency is the fitted concentration of half-maximal effect.

SMILES | HT1080 IDH1KD tx | ATXN viability | TGFb SMAD3 inh | HepG2 viability | HT1080NT lethal | ATXN2 expr inh
C=CCCC(=O)Nc1nc(C)c(-c2csc(Nc3ccc(Cl)cc3Cl)n2)s1 | u | i | -25% | -12% | 16µM* | -11%
CCN(CC)C(=O)[C@H]1CC(CC(=O)NC/C=C(\C)CCC=C(C)C)C(=O)N2CCc3c([nH]c4ccc(OC)cc34)[C@]12C (some centres not stated) | 16µM* | 25µM* | 11µM* | -95% | u | u
COc1cccc(C(=O)C2CCCN(Cc3cccn3-c3ccccn3)C2)c1 (configuration not stated) | u | i | 8% | -18% | u | -22%[11.3 µM]
Cc1ccc(Nc2c(-c3ccccn3)nc3cccc(C)n23)cc1 | 7.3µM* | u | u | -36% | 12µM* | 6.3µM*
COc1ccc2sc(-c3ccc(SC)cc3)c(-c3ccc(O)cc3)c2c1 | u | u | u | 13µM* | u | 22µM*
C/C(=N\NC(=O)C12CCC(C)(C(=O)O1)C2(C)C)c1ccccc1O (configuration not stated) | u | i | u | -45% | u | 28µM*
COc1ccc(C(Nc2cc(C)ccn2)c2ccc3ccc(C)nc3c2O)cc1 (configuration not stated) | -8% | i | 1% | 5% | -20% | 1%
c1ccc(-c2noc(-c3ccncc3)n2)nc1 | u | i | 13% | 10µM* | 11µM* | -32%
CC(=O)Nc1cccc(-c2ccnc3c2CC(C)(C(=O)Nc2cccc(C(C)=O)c2)O3)c1 (configuration not stated) | 15µM* | u | -1% | -4% | -10% | -16%
O=C(NCCC1=CCCCC1)c1ccc(Cl)c(S(=O)(=O)Nc2ccccc2)c1 | u | i | 13µM* | -43% | -23% | -21%
COc1cc(SC)ccc1C(=O)Nc1c(C)cccc1C | 11% | i | 0% | -2% | 5% | -6%
Cc1ccc(NC(=O)c2c(Nc3ccccc3C)sc(C(=O)c3ccccc3)c2N)cc1 | x | u | u | -54% | x | -9%
CCCCNc1ncnc2c1cnn2-c1ccccc1 | 15µM* | u | -33% | -2% | u | 42%
Cc1cc(C)cc(NC(=O)/C(C#N)=C/c2cn(CC(=O)NCc3ccco3)c3ccccc23)c1 | 9.2µM* | i | 0% | -20% | 10µM* | u
CCOC(=O)Cc1c(C)nc2cc(-c3ccc(C(C)(C)C)cc3)nn2c1C | x | i | 2% | 0% | x | 5%
Cc1c(C(=O)OCCOC(C)C)[nH]c2c1C(=O)CC(c1ccco1)C2 (configuration not stated) | 0.33µM* | u | u | -20% | 0.41µM* | -17%
CCc1cccc2c(-c3ccc(F)cc3)nc(SCC(=O)Nc3ccccc3)nc12 | x | x | -7% | -14% | x | x
Cc1cc(NC2CCCCC2)nc(NCc2ccccc2)n1 | u | u | 14µM* | -112% | u | u
COc1ccc(NS(=O)(=O)c2cc(NC(=O)c3ccc(=O)[nH]n3)ccc2C)cc1 | u | i | -1% | 4% | 26µM* | x
O=C(CN1c2ccccc2Sc2ccccc21)NNC(=O)Nc1cccc(Cl)c1 | 12µM* | u | u | -53% | 18µM* | -26%
Cc1ccc(C)c(N2CCN(C(=O)c3c(C)oc4nc(C)nc(N5CCOCC5)c34)CC2)c1 | x | x | -6% | -11% | x | x
COc1ccc(CN2CCOc3ccc(C(O)c4cccnc4)cc3C2)c(F)c1 (configuration not stated) | x | i | x | x | x | x
CC(=O)c1ccccc1-c1ccc2c(c1)CC(CNC(=O)Cc1c[nH]c3ccccc13)O2 (configuration not stated) | x | i | x | x | x | x
CCN(CC)CCOC(=O)c1ccc(N/C=C(/C#N)c2nc(-c3ccc(OC)c(OC)c3)cs2)cc1 | -20% | i | -18% | -73% | 23µM* | -24%
C=C1CCN(C(CC(C)C)C(=O)NCc2ccc(OC)cc2)S(=O)(=O)c2ccccc21 (configuration not stated) | x | x | -16% | -10% | x | x
SMILES | HT1080 IDH1KD tx | ATXN viability | TGFb SMAD3 inh | HepG2 viability | HT1080NT lethal | ATXN2 expr inh
CCOC(=O)Nc1ccc2c(c1)N(C(=O)N1CCN(C)CC1)c1ccccc1CC2 | u | i | -19% | -35% | u | x
Cc1ccc(NC(=O)c2nc(S(=O)(=O)Cc3ccccc3F)ncc2Cl)cc1 | x | x | u | 10µM* | x | x
CCCS(=O)(=O)N1CCCC(C(=O)NCCCOC)C1 (configuration not stated) | x | i | 11% | -3% | x | 14%
COc1ccccc1CN1CCC2(CC1)c1ccccc1[C@@H](NC(=O)c1ccco1)[C@@H]2OC | x | i | x | x | x | x
COc1cccc(CN2Cc3cccc4c3[C@H](C=CC4)CC2=O)c1 | x | x | -24% | -1% | x | x
O=C(COc1ccc2ccccc2c1CN1CCOCC1)N1CCc2ccccc21 | u | i | u | 13µM* | u | -18%
O=C(O)CCSc1nc2ccccc2s1 | -2% | i | 10% | 10% | 1% | 10µM*
Cc1cccc(NCc2ccc(O)c3ncccc23)c1 | u | i | u | -26% | 18µM* | -21%
Cc1cc(C)cc(NS(=O)(=O)c2ccc3c(c2)NC(=O)C(C)S3)c1 (configuration not stated) | x | x | u | -40% | x | x
CC1(COc2ccc3c(c2)ncn3-c2ccc3cccc(N4CCC(N)CC4)c3n2)COC1 | x | x | x | x | x | 12µM*
CC(C)(C)C(=O)CSc1nc2ccsc2c(=O)n1Cc1ccccc1Cl | x | x | -1% | -10% | x | x
O=C(Nc1ccccc1Cl)c1cc(C2CCCN(S(=O)(=O)c3cccs3)C2)on1 (configuration not stated) | 9% | i | u | 11µM* | u | -12%
CN(Cc1ccc(Cl)cc1)C(C(=O)NC1CCCCC1)c1cc2ccccc2o1 (configuration not stated) | u | i | u | -14% | u | 14%
O=C(COC(=O)c1ccc(O)cc1)c1ccc2c(c1)OCCO2 | -4% | i | -7% | -12% | -5% | 14%
COc1cccc(/C=N/Nc2ncnc3scc(-c4ccccc4)c23)c1OC | 11µM* | i | u | -61% | 20µM* | -28%
CCOc1ccc(-n2c(-c3ccc(Br)cc3)c[n+]3c2CCCCC3)cc1 | u | u | -20% | 5% | 8.2µM* | u
